Reference: PubChem BioAssay AID1159580 (chemical genetic matrix, 2015)
The campaign covered roughly 5,500 compounds. About 2,000 (36%) were called active. Another 18% or so got no clear call; they are omitted. Rule as the data show it: active = normalized growth mostly below about 0.91 (no sharp cut-off); inconclusive = no clear call, values can overlap the other calls; inactive = mostly above about 0.92. This is one part of the list. Where a SMILES comes first, the peptide text is derived from it. [ ]: non-standard residue; d: D form. Orn = NCCC[CH](N)C(=O)O

Test: chemical genetic growth profiling, strain panel (AID 1159580);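 also: tested at 20 µM; growth read once vehicle control cultures reached saturation at 30 °C; 1 = growth at the plate median or of vehicle wells; lower values mean less growth of the strain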
Details: growth OD

Measured: normalized growth

CC(C)CC1NC(=O)C(CCCN)NC(=O)C(C(C)C)NC(=O)C2CCCN2C(=O)C(Cc2ccccc2)NC(=O)C(CC(C)C)NC(=O)C(CCCN)NC(=O)C(C(C)C)NC(=O)C2CCCN2C(=O)C(Cc2ccccc2)NC1=O (stereo unspecified) (cyclo(FPV[Orn]LFPV[Orn]L); configuration not given here)
inactive: S. cerevisiae deletion strains, locus YKL160W, strain elf1, hits give low values 1.02 | S. cerevisiae deletion strains, locus YKL190W, strain CNB1, hits give low values 1.02 | S. cerevisiae deletion strains, locus YKR026C, strain gcn3, hits give low values 1.04 | S. cerevisiae deletion strains, locus YKR091W, strain srl3, hits give low values 1.02 | S. cerevisiae deletion strains, locus YLL001W, strain dnm1, hits give low values 1.03 | S. cerevisiae deletion strains, locus YLL026W, hits give low values 1.02 | S. cerevisiae deletion strains, locus YLL041C, strain sdh2, hits give low values 1.02 | S. cerevisiae deletion strains, locus YLR027C, strain aat2, hits give low values 1.01 | S. cerevisiae deletion strains, locus YLR058C, strain SHM2, hits give low values 1 | S. cerevisiae deletion strains, locus YLR102C, strain apc9, hits give low values 1.01 | S. cerevisiae deletion strains, locus YLR113W, strain HOG1, hits give low values 0.971 | S. cerevisiae deletion strains, locus YLR221C, strain rsa3, hits give low values 1.04 | S. cerevisiae deletion strains, locus YLR258W, strain gsy2, hits give low values 1.04 | S. cerevisiae deletion strains, locus YLR268W, strain sec22, hits give low values 0.989 | S. cerevisiae deletion strains, locus YLR320W, strain mms22, hits give low values 1.02 | S. cerevisiae deletion strains, locus YLR330W, strain CHS5, hits give low values 1.01 | S. cerevisiae deletion strains, locus YLR342W, strain FKS1 (second series), hits give low values 0.857 | S. cerevisiae deletion strains, locus YLR342W, strain FKS1, hits give low values 1.02 | S. cerevisiae deletion strains, locus YLR357W, strain rsc2, hits give low values 0.968 | S. cerevisiae deletion strains, locus YLR370C, strain arc18, hits give low values 0.927 | S. cerevisiae deletion strains, locus YLR371W, strain rom2, hits give low values 1.01 | S. cerevisiae deletion strains, locus YLR384C, strain iki3, hits give low values 1.03 | S. cerevisiae deletion strains, locus YLR418C, strain cdc73, hits give low values 0.932 | S. cerevisiae deletion strains, locus YML016C, strain PPZ1, hits give low values 1.01 | S. cerevisiae deletion strains, locus YML032C, strain rad52, hits give low values 0.989 | S. cerevisiae deletion strains, locus YML120C, strain ndi1, hits give low values 1.02 | S. cerevisiae deletion strains, locus YML124C, strain tub3, hits give low values 1 | S. cerevisiae deletion strains, locus YMR058W, strain fet3, hits give low values 1.03 | S. cerevisiae deletion strains, locus YMR078C, strain ctf18, hits give low values 1.01 | S. cerevisiae deletion strains, locus YMR125W, strain sto1, hits give low values 0.999 | S. cerevisiae deletion strains, locus YMR129W, hits give low values 1.02 | S. cerevisiae deletion strains, locus YMR205C, strain PFK2, hits give low values 1.02 | S. cerevisiae deletion strains, locus YMR223W, strain ubp8, hits give low values 0.978 | S. cerevisiae deletion strains, locus YMR263W, strain SAP30, hits give low values 1 | S. cerevisiae deletion strains, locus YMR307W, strain GAS1, hits give low values 0.833 | S. cerevisiae deletion strains, locus YNL067W, strain RPL9B, hits give low values 0.994 | S. cerevisiae deletion strains, locus YNL071W, strain lat1, hits give low values 1.03 | S. cerevisiae deletion strains, locus YNL128W, strain TEP1, hits give low values 1.03 | S. cerevisiae deletion strains, locus YNL153C, strain GIM3, hits give low values 1 | S. cerevisiae deletion strains, locus YNL183C, strain NPR1, hits give low values 0.948 | S. cerevisiae deletion strains, locus YNL209W, strain ssb2, hits give low values 1.01 | S. cerevisiae deletion strains, locus YNL233W, strain BNI4, hits give low values 0.982 | S. cerevisiae deletion strains, locus YNL248C, strain rpa49, hits give low values 1.03 | S. cerevisiae deletion strains, locus YNL250W, strain rad50, hits give low values 0.998 | S. cerevisiae deletion strains, locus YNL271C, strain bni1, hits give low values 0.995 | S. cerevisiae deletion strains, locus YNL298W, strain CLA4, hits give low values 0.967 | S. cerevisiae deletion strains, locus YNL307C, strain MCK1, hits give low values 0.991 | S. cerevisiae deletion strains, locus YNL322C, strain KRE1 (second series), hits give low values 1.06 | S. cerevisiae deletion strains, locus YNL322C, strain KRE1, hits give low values 1.01 | S. cerevisiae deletion strains, locus YNR049C, strain mso1, hits give low values 1.04 | S. cerevisiae deletion strains, locus YNR052C, strain pop2, hits give low values 0.984 | S. cerevisiae deletion strains, locus YOL012C, strain htz1 0.807 | S. cerevisiae deletion strains, locus YOL147C, strain pex11, hits give low values 1.01 | S. cerevisiae deletion strains, locus YOR001W, strain rrp6, hits give low values 1 | S. cerevisiae deletion strains, locus YOR061W, strain CKA2, hits give low values 1 | S. cerevisiae deletion strains, locus YOR069W, strain VPS5, hits give low values 1 | S. cerevisiae deletion strains, locus YOR070C, strain gyp1, hits give low values 1.03 | S. cerevisiae deletion strains, locus YOR080W, strain dia2, hits give low values 1.05 | S. cerevisiae deletion strains, locus YOR083W, strain WHI5, hits give low values 1.01 | S. cerevisiae deletion strains, locus YOR106W, strain vam3, hits give low values 1.01 | S. cerevisiae deletion strains, locus YOR136W, strain idh2, hits give low values 1 | S. cerevisiae deletion strains, locus YOR144C, strain elg1, hits give low values 1 | S. cerevisiae deletion strains, locus YOR184W, strain ser1, hits give low values 0.987 | S. cerevisiae deletion strains, locus YOR231W, strain MKK1, hits give low values 0.983 | S. cerevisiae deletion strains, locus YOR265W, strain rbl2, hits give low values 1.03 | S. cerevisiae deletion strains, locus YOR290C, strain snf2, hits give low values 0.973 | S. cerevisiae deletion strains, locus YOR316C, strain cot1, hits give low values 1.01 | S. cerevisiae deletion strains, locus YPL055C, strain LGE1, hits give low values 0.985 | S. cerevisiae deletion strains, locus YPL078C, strain atp4, hits give low values 1.02 | S. cerevisiae deletion strains, locus YPL106C, strain sse1, hits give low values 0.995 | S. cerevisiae deletion strains, locus YPL240C, strain hsp82, hits give low values 1.03 | S. cerevisiae deletion strains, locus YPL241C, strain CIN2, hits give low values 1.01 | S. cerevisiae deletion strains, locus YPL256C, strain CLN2, hits give low values 0.97 | S. cerevisiae deletion strains, locus YPR119W, strain clb2, hits give low values 1 | S. cerevisiae deletion strains, locus YPR141C, strain kar3, hits give low values 0.997 | S. cerevisiae deletion strains, locus YPR163C, strain tif3, hits give low values 0.953 | S. cerevisiae deletion strains, locus YPR167C, strain met16, hits give low values 1.01 | S. cerevisiae deletion strains, strain wtn01, hits give low values 0.988 | S. cerevisiae strains, strain wild type, hits give low values 1.04
active: S. cerevisiae deletion strains, locus YKL009W, strain mrt4, hits give low values 1.4 [resistant] | S. cerevisiae deletion strains, locus YKL068W, hits give low values 1.25 [resistant] | S. cerevisiae deletion strains, locus YKL085W, strain MDH1 (second series), hits give low values 1.11 [resistant] | S. cerevisiae deletion strains, locus YKL085W, strain MDH1, hits give low values 1.11 [resistant] | S. cerevisiae deletion strains, locus YKR001C, strain vps1, hits give low values 0.236 | S. cerevisiae deletion strains, locus YLR039C, strain RIC1, hits give low values 0.328 | S. cerevisiae deletion strains, locus YLR262C, strain YPT6 (second series), hits give low values 0.293 | S. cerevisiae deletion strains, locus YLR262C, strain YPT6, hits give low values 0.285 | S. cerevisiae deletion strains, locus YMR231W, strain pep5, hits give low values 0.324 | S. cerevisiae deletion strains, locus YOL006C, strain TOP1, hits give low values 0.122 | S. cerevisiae deletion strains, locus YOR270C, strain vph1, hits give low values 0.468 | S. cerevisiae deletion strains, locus YPL051W, strain arl3, hits give low values 0.7
